For nine compounds, Potency results are on record in PubChem BioAssay (Tox21).

Each structure is given as a SMILES string. Where “and” joins values, the source holds several entries; their conditions need not be identical. Equal values may be shown once. Records with an inconclusive call do not appear. A structure can be active in one record and inactive in another. Calls of active or inactive are those of the source. Unless noted, calls come from the whole dose curve.

A short description of assay [1]: Nuclear factor erythroid 2-related factor 2/antioxidant responsive element (Nrf2/ARE) small molecule agonists: qHTS cell viability counter screen in human keratinocytes (AID 1919968; active = well fitted cell-killing curve with a large enough effect in the repeat runs; note: nearly all actives have a fitted effect of over 55% in size). Put shortly: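 KeratinoSens cells (HaCaT keratinocytes stably carrying an ARE-luciferase reporter) were seeded at 1,500 cells/well and rested 5 h at 37 C/5% CO2. They were then exposed to compounds in DMSO for 23 h. Viability was read by CellTiter-Fluor fluorescence after 1 h.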
(qHTS replaces the single test concentration by a dilution series.)

The nature of assay [2]: Nuclear factor erythroid 2-related factor 2/antioxidant responsive element (Nrf2/ARE) small molecule agonists: luciferase reporter gene qHTS assay in human keratinocytes (AID 1919969). Note: nearly all actives have a fitted effect of over 35% in size. For orientation: A reporter such as luciferase makes a cellular process visible.
The target of assay [3] is Gonadotropin-releasing hormone receptor (Homo sapiens) (UniProt P30968). Put plainly: Human gonadotropin-releasing hormone receptor (GnRHR) small molecule agonists, calcium flux assay in GnRHR-HEK293 cells (AID 1920063). Note: nearly all actives have a fitted effect of over 35% in size. In short, it runs like this: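 HEK293 cells stably expressing human GnRHR were plated 18 h at 37 °C, loaded with calcium dye 1 h at 37 °C, then given compound in agonist mode; fluorescence (Ex/Em 480/540) read kinetically for 3 min at 1 s intervals.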
Chain of Gonadotropin-releasing hormone receptor (Homo sapiens) (P30968 whole entry, looked up): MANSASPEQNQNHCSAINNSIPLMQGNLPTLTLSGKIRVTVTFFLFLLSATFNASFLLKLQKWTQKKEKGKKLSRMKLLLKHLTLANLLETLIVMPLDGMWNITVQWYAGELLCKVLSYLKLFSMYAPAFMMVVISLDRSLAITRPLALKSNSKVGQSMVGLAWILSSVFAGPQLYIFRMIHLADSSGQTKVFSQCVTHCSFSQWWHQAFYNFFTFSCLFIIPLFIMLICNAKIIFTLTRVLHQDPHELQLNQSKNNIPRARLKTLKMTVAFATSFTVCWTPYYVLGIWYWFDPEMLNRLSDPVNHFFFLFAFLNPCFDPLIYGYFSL
In general terms: Calcium assays in cells follow changes in intracellular calcium, usually with a dye or a luminescent sensor.

A short description of assay [4]: p53 small molecule agonists, cell-based qHTS assay with human liver microsomes (AID 1963577).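 Note: p53 response element beta-lactamase reporter cells with liver microsomes plus NADPH.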 In short, it runs like this: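 p53RE-bla cells; 5 h settle, 37 C/5% CO2; cpd + HLM 0.5 mg/mL + NADPH 0.5 mg/mL (final); 16 h 37 C; LiveBLAzer 2 h RT dark; fluorescence readout.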
A short description of assay [5]: p53 small molecule agonists, cell-based qHTS assay with rat liver microsomes (AID 1963578). In short, it runs like this:
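Rat liver microsome activation: microsomes 0.5 mg/mL, NADPH 0.5 mg/mL final; p53RE-bla cells, 16 h 37 C; LiveBLAzer readout, 2 h RT dark.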

The nature of assay [6]: p53 small molecule agonists, cell-based qHTS assay with human liver microsomes: qHTS cell viability counter screen (AID 1963579). Note: nearly all actives have a fitted effect of over 45% in size. Put shortly:
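Luminescent CellTiter-Glo read-out, 30 min at room temperature, gauged cytotoxicity in p53RE-bla cells exposed 16 h at 37 C to DMSO-dissolved compounds with metabolic activation by human liver microsomes and NADPH, each 0.5 mg/mL final.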

Assay [7] in a line: p53 small molecule agonists, cell-based qHTS assay with rat liver microsomes: qHTS cell viability counter screen (AID 1963580). Note: nearly all actives have a fitted effect of over 45% in size. In short, it runs like this:
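p53RE-bla HCT-116 cells were exposed 16 h at 37 C to compounds with rat liver microsomes (0.5 mg/mL) and NADPH (0.5 mg/mL). Viability was measured in the same wells as ATP content by CellTiter-Glo luminescence.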

Assay [8] can be described thus: p53 small molecule agonists, cell-based qHTS assay: qHTS cell viability counter screen (AID 1963581). Note: nearly all actives have a fitted effect of over 45% in size. Put shortly:
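p53RE-bla HCT-116 cells were exposed to compounds for 16 h at 37 C; after the beta-lactamase FRET read in the same wells, CellTiter-Glo was added and luminescence (intracellular ATP) read after 30 min at room temperature.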

Assay [9] is described as follows: p53 small molecule agonists, cell-based qHTS assay (AID 1963582; active = well fitted activation curve with a large enough effect in the signal ratio in the repeat runs, not every such curve was filed as active; the % refers to the signal ratio). Put shortly: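 p53RE-bla beta-lactamase reporter cells rested 5 h at 37 C/5% CO2, then received compounds in DMSO by pin transfer and were incubated 16 h at 37 C. LiveBLAzer B/G FRET substrate was loaded for 2 h at room temperature before fluorescence reading.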
Assay [10] deals with 5-hydroxytryptamine receptor 2A (Homo sapiens) (UniProt P28223). Nature of the assay: 5-hydroxytryptamine receptor 2A (HTR2A) small molecule antagonists, cell-based qHTS assay (AID 1963586). Note: nearly all actives have a fitted effect of over 45% in size. Note: potency is the fitted concentration of half-maximal effect. In short, it runs like this:
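Antagonist-mode intracellular calcium assay: DOI (4 nM) added after 5 min compound pre-incubation at room temperature to dye-loaded HTR2A-CHO cells. Fluorescence followed for 3 min, sampled every second.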

Assay [11] has the same target. Nature of the assay: 5-hydroxytryptamine receptor 2A (HTR2A) small molecule agonists, cell-based qHTS assay (AID 1963587). Note: nearly all actives have a fitted effect of over 30% in size. Note: potency is the fitted concentration of half-maximal effect. Put shortly:
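CHO cells stably expressing human HTR2A, plated 18 h, loaded with calcium dye 1 h at 37 C. Agonist mode: compounds added and intracellular calcium fluorescence recorded kinetically for 2 min at 1 sec intervals.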

Assay [12] concerns the target Muscarinic acetylcholine receptor M1 (Homo sapiens) (UniProt P11229). Nature of the assay: Cholinergic receptor muscarinic 1 (CHRM1) small molecule antagonists, cell-based qHTS assay (AID 1963588). Note: nearly all actives have a fitted effect of over 40% in size. Note: potency is the fitted concentration of half-maximal effect. In short, it runs like this: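 CHRM1-CHO calcium-flux assay, antagonist mode. Cells were seeded 18 h, dye-loaded 1 h at 37 C and given compound for 5 min at RT, then acetylcholine was added at 50nM. FDSS fluorescence was read 3 min; 15 concentrations, three runs.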

Assay [13] shares this target. Nature of the assay: Cholinergic receptor muscarinic 1 (CHRM1) small molecule agonists, cell-based qHTS assay (AID 1963589). Note: nearly all actives have a fitted effect of over 35% in size. Put shortly:
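CHO cells stably expressing human CHRM1, seeded 18 h at 37 C/5% CO2, dye-loaded 1 h at 37 C, then given compound in agonist mode; intracellular calcium fluorescence read kinetically at 1 s intervals. Fifteen concentrations, three independent runs.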

Assay [14] is described as follows: cAMP Responsive Elements (CRE) small molecule agonists, cell-based qHTS assay (AID 1963590). In short, it runs like this:
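CRE-bla HEK 293T cells in DMEM with 10% dialyzed FBS, NEAA, pyruvate and 25 mM HEPES were plated 18 h at 37 C/5% CO2, then exposed to compounds in DMSO for 3 h before LiveBLAzer B/G FRET substrate addition.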

Assay [15] is described as follows: cAMP Responsive Elements (CRE) small molecule antagonists, cell-based qHTS assay (AID 1963591; active = well fitted inhibition curve with a large enough effect in the signal ratio in the repeat runs, not every such curve was filed as active; the % refers to the signal ratio). Put shortly:
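CRE-bla HEK293T cells were plated 18 h at 37 °C/5% CO2, pinned with compound in DMSO, then stimulated with NKH477 at 0.25 uM final for 3 h. LiveBLAzer B/G FRET substrate was added and plates incubated 2 h at room temperature.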

In assay [16] the target is Beta-2 adrenergic receptor (Homo sapiens) (UniProt P07550). Put plainly: Adrenergic beta2 receptor (ADRB2) small molecule antagonists, cell-based qHTS assay (AID 1963592). Note: series mostly up to about 92 µM; nearly all actives have a fitted effect of over 50% in size. In short, it runs like this: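 Cells (CHO, stable ADRB2 overexpression) incubated 18-20hr at 37C; compounds added from DMSO; agonist mix (1nM isoproterenol, 100uM IBMX, 25uM Ro-20-1724) added; 0.5hr RT; d2-cAMP and anti-cAMP-cryptate added; 1hr RT; 665/615 nm read.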
Chain of Beta-2 adrenergic receptor (Homo sapiens) (P07550 whole entry, looked up): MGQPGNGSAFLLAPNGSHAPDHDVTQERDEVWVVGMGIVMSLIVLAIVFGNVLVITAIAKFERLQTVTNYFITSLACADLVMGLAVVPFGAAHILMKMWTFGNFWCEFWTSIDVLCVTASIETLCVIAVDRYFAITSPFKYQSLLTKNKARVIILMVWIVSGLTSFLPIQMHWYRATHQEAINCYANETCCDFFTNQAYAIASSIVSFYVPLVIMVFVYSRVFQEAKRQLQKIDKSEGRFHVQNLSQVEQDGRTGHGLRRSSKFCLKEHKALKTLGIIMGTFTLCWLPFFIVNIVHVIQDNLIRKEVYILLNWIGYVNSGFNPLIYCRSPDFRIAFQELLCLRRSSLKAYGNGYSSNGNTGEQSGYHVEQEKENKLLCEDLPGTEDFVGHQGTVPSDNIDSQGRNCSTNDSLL

Assay [17] has the same target. Nature of the assay: Adrenergic beta2 receptor (ADRB2) small molecule agonists, cell-based qHTS assay (AID 1963593).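 Note: CHO cells stably overexpressing human ADRB2.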 Put shortly:
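CHO cells stably over-expressing ADRB2 were plated overnight at 37C, then dosed with compounds plus a stimulation mix containing 100uM IBMX and 25uM Ro-20-1724 for 0.5hr at room temperature. cAMP was measured by HTRF competition, 1hr.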

Assay [18] concerns the target D(2) dopamine receptor (Homo sapiens) (UniProt P14416). Nature of the assay: Dopamine D2 receptor (DRD2) small molecule agonists, cell-based qHTS assay (AID 1963594). Note: nearly all actives have a fitted effect of over 35% in size. Note: potency is the fitted concentration of half-maximal effect. In short, it runs like this: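 HEK293 cells stably expressing human DRD2, pre-treated with PDE inhibitor Ro20-1724 (0.1 mM final) and compound 10 min at room temperature, then stimulated with NKH477 (200nM […]) for 30 min. cAMP read by HTRF (665/620 nm).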

Assay [19] has the same target. Nature of the assay: Dopamine D2 receptor (DRD2) small molecule antagonists, cell-based qHTS assay (AID 1963595; active = well fitted inhibition curve with a large enough effect in the signal ratio in the repeat runs, with a control signal flat; the % refers to the signal ratio). In short, it runs like this:
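Antagonist mode in DRD2-HEK293 cells: after compound addition with 0.1 mM Ro20-1724, cells received quinpirole (12 nM) and NKH477 (200 nM) for 30 min at room temperature; HTRF cAMP read after 1 h detection.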

Assay [20] can be described thus: G protein-coupled receptor (GPCR) small molecule agonists, calcium flux assay: HEK293 wild type cell line counter screen (AID 1920065). In short, it runs like this: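 Cells were plated and cultured 18 h at 37 C/5% CO2, then loaded with calcium dye for 1 h at 37 C. Compounds in DMSO were pin-transferred in agonist mode, and fluorescence (Ex/Em 480/540) was read kinetically for 3 min at 1 s intervals.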

Chain of D(2) dopamine receptor (Homo sapiens) (P14416 whole entry, looked up): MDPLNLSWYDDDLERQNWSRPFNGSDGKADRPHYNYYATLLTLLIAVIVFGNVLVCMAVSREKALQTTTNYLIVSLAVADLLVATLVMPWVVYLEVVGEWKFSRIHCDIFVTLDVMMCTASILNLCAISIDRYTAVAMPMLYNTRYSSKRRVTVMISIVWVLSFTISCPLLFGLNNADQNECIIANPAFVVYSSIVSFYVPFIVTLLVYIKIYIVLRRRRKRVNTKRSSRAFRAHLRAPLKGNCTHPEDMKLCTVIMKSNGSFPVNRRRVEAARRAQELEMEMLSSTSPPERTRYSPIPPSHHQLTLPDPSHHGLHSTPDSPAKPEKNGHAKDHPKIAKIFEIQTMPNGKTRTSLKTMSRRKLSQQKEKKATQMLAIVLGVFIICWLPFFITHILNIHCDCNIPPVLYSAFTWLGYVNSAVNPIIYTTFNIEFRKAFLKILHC
Chain of 5-hydroxytryptamine receptor 2A (Homo sapiens) (P28223 whole entry, looked up): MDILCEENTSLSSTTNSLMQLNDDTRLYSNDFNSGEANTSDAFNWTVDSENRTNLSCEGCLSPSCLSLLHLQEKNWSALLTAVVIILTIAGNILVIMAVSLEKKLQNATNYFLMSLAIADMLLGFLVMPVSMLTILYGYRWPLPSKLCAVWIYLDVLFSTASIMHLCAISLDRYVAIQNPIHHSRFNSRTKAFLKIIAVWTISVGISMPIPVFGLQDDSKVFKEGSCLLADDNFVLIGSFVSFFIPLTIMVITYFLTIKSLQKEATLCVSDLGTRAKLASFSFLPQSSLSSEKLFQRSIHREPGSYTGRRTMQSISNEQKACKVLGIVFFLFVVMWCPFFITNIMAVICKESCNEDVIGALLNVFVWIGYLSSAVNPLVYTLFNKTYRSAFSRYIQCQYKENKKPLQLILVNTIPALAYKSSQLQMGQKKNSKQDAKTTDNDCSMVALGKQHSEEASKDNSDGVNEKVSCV
Chain of Muscarinic acetylcholine receptor M1 (Homo sapiens) (P11229 whole entry, looked up): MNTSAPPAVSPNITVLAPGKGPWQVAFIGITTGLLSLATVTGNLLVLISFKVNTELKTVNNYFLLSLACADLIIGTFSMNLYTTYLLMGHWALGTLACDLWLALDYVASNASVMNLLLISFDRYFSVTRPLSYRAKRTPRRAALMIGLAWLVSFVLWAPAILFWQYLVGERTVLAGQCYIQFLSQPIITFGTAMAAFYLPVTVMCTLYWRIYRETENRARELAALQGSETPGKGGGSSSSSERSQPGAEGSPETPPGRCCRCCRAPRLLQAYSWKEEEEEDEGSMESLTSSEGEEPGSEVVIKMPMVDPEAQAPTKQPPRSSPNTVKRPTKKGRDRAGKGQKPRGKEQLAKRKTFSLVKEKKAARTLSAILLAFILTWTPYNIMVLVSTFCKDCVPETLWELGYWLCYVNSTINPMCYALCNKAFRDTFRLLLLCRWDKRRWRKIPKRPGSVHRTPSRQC

Consider `COc1ccc(Nc2ccccc2)c(C)c1`, for which the Potency result in [1], in assay [2], in [3], in assay [4], in assay [5] and in [6] was “inactive” each time. For the same compound, the Potency entry in [7], in assay [8], in assay [9], in assay [11], in assay [12] and in assay [13] was “inactive” in each case. The Potency entry in assay [14], in assay [15], in assay [16], in [17], in [18] and in assay [19] was “inactive” each time. In addition, the Potency result in assay [10] was “inactive and 21.1 µM (active)”.

For the compound `CC1=CC[C@H]2C[C@@H]1C2(C)C`, the Potency result in assay [1], in assay [2], in [3], in assay [20], in assay [6] and in [8] was “inactive” in each case. Also, the Potency result in assay [10], in assay [11], in assay [12], in assay [13], in [14] and in assay [15] was “inactive” in each case. In addition, the Potency entry in assay [16], in assay [17], in assay [18] and in assay [19] was “inactive” throughout.

As for `NC1CCCCC1`, the Potency entry in [1], in [2], in assay [3], in assay [20], in [7] and in [8] was “inactive” each time. Besides, the Potency result in [10], in assay [13], in assay [15], in assay [16], in assay [17] and in assay [18] was “inactive” throughout. Further, the Potency entry in [19] was “inactive”. Moreover, the Potency in [11] was 1.96 µM (active) and inactive; in assay [12] it was “inactive and 4.7 nM (active)”.

As for `NC(=O)/N=N/C(N)=O`, the Potency entry in [1], in assay [2], in assay [3], in assay [4], in [5] and in assay [6] was “inactive” throughout. Besides, the Potency result in assay [7], in [8], in [10], in assay [11], in assay [12] and in assay [13] was “inactive” in each case. The Potency result in [14], in assay [15], in [16], in assay [17], in [18] and in assay [19] was “inactive” throughout.

With `C=CC(C)(CCC=C(C)C)OC(C)=O` (stereo not drawn), the Potency result in [1], in assay [2], in [3], in assay [4], in assay [6] and in assay [7] was “inactive” each time. Moreover, the Potency entry in [8], in assay [9], in [10], in [11], in assay [12] and in assay [13] was “inactive” in each case. In addition, the Potency entry in assay [14], in assay [15], in [16], in [18] and in [19] was “inactive” throughout.

Regarding `O=C(C1CCCCC1)N1CC(=O)N2CCc3ccccc3C2C1` (stereo not drawn), the Potency entry in assay [1], in assay [2], in assay [3], in assay [20], in assay [16] and in [18] was “inactive” in each case. In addition, the Potency entry in assay [19] is “inactive”.

Regarding `NC(=O)c1cccnc1`, the Potency result in assay [1], in assay [2], in assay [3], in [4], in assay [5] and in assay [6] was “inactive” each time. For the same compound, the Potency result in assay [7], in [8], in assay [9], in [14], in [15] and in [16] was “inactive” in each case. Moreover, the Potency entry in assay [17], in assay [18] and in [19] was “inactive” in each case.

Take `COc1ccc(C)cc1N`: the Potency entry in assay [1], in assay [2], in assay [3], in assay [4], in [6] and in assay [8] was “inactive” throughout. The Potency result in assay [9], in assay [10], in assay [11], in [12], in assay [13] and in assay [14] was “inactive” throughout. The Potency result in [15], in assay [16], in assay [17], in assay [18] and in assay [19] was “inactive” each time.

For the compound `CC(C)CC(C)CC(O)CC(C)C` (stereo not drawn), the Potency entry in [1], in assay [2], in assay [3], in assay [20], in assay [4] and in assay [5] was “inactive” throughout. In addition, the Potency entry in [6], in assay [7], in [8], in [9], in assay [10] and in assay [11] was “inactive” throughout. The Potency entry in [12], in [13], in assay [14], in assay [15], in [16] and in assay [17] was “inactive” in each case. Besides, in assay [18], the Potency was 1.8 nM (active) and inactive.
